Measurements from PubChem BioAssay (NCI).
Compounds without any hit were thinned out: in the full panel of roughly 83,000, 20% have a hit.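 Note: values are percent growth. 100 is the growth of untreated cells, values between 100 and 0 indicate rising inhibition; between -100 and 0 indicates cell death.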 Values without a mark were called inactive. Active and inactive are the calls of the source. The calls were made as follows: active = growth percent below 10; inactive = the rest.

System: HOP-62 NSCLC
Experiment: NCI-60 one-dose screen, 48 h (100 = growth as untreated, 0 = no growth, -100 = all killed)
Conditions: 10 µM unless noted

Row | Compound | growth
1 | CN(C[C@H]1Cc2c(cccc2N2CCN(c3ncccn3)CC2)CN1)[C@H]1CCCc2cccnc21 | 17.2%
2 | COc1ccc(-c2cnoc2-c2ccc(OC)cc2O)cc1 | 36.9%
3 | COc1ccc(/C=N\NC(=O)CN2CCN(c3cc4c(cc3F)c(=O)c(C(=O)N/N=C/c3ccc(OC)c(OC)c3)cn4C3CC3)CC2)cc1OC | 9.47% (active)
4 | C1=Cc2ccccc2N(c2nnc(-c3ccccc3)o2)c2ccccc21 | 99.5%
5 | COc1ccc(-c2nc3sc(-c4cc(OC)c(OC)c(OC)c4)nn3c2/C=C2/C(=O)Nc3ccc(F)cc32)cc1 | 4.69% (active)
6 | O=C(Oc1ccccc1[N+](=O)[O-])C1CCCN1C(=O)OCc1ccccc1 (stereo not drawn) | 111%
7 | CC(C)(C)OC(=O)NC(CSCc1ccccc1)C(=O)ON1C(=O)CCC1=O (stereo not drawn) | 105%
8 | O=S(=O)(NCCCNc1nccc(-n2ccc3cccnc32)n1)c1ccc(Br)cc1 | 109%
9 | COc1ccc(/C=C2\Oc3cc(OCCCN4CCCC4)ccc3C2=O)cc1 | 89.7%
10 | Cc1csc(NC(c2ccc(Br)cc2)c2c(C)nc3ccccn23)n1 (stereo not drawn) | 92.8%
11 | Cn1c(=O)cc(NC(=O)CN2CCN(c3cc4c(cc3F)c(=O)c(C(=O)O)cn4C3CC3)CC2)[nH]c1=O | 98.9%
12 | CC(C)(C)n1cc(-c2ccnc(NCCNS(=O)(=O)c3ccc(F)cc3)c2)c(-c2cccc(O)c2)n1 | 78.9%
13 | CC(C)(C)n1cc(-c2ccnc(NCCNS(=O)(=O)c3ccc(Cl)cc3)c2)c(-c2cccc(O)c2)n1 | 84.9%
14 | O=C1Nc2ccc3c(c2/C1=C\c1cc2c(cc1Br)OCO2)OCO3 | -21.3% (active)
15 | Cc1ccc(N2CCN(C(C)C(N)=O)CC2)cc1 (stereo not drawn) | 109%
16 | COc1cc(NC(N)=NCCC(C)(C)Oc2ccc(C(F)(F)F)cc2)ncc1C#N | 31%
17 | CCc1ccc(-c2ccc(=O)n(-c3ccc(S(N)(=O)=O)cc3)n2)cc1 | 56.9%
18 | CC[N+](CC)=c1cc2oc3cc(N(C)C)ccc3nc-2cc1C | 18.3%
19 | COc1cccc(-c2nc3sccn3c2-c2ccnc(NCCCNS(=O)(=O)c3ccc(F)cc3)c2)c1 | 64.1%
20 | N[C@H]1CN(C(=O)c2cc3cc(Br)c(F)c(F)c3[nH]2)C[C@@H]1O | 99.9%

Row | Compound | growth
21 | O=C(N/N=C/C=C\c1ccccc1)C(=O)N/N=C/C=C/c1ccccc1 | 107%
22 | O=C(O)COc1ccc(-c2cssc2=S)cc1 | 104%
23 | CCOC(=O)c1c(NS(=O)(=O)c2ccc(C)cc2)sc2c1CCC1(C2)OCCO1 | 90.7%
24 | Cc1nc2ncccc2nc1Nc1ccc(S(=O)(=O)Nc2ccccn2)cc1 | 97%
25 | Fc1ccc(Nc2ncnc3ccc(-c4cnc5[nH]ccc5c4)cc23)cc1Cl | 29.1%
26 | COc1ccc(C2C(C#N)=C(N)Oc3c2ccc2ccccc32)cc1 (stereo not drawn) | 37.3%
27 | COc1ccc(C(=O)N2NC(=O)/C(=C/c3cn(-c4ccccc4)nc3-c3ccccc3)N=C2c2ccccc2)cc1 | 115%
28 | C=C1C(=O)O[C@H]2[C@H]1CC/C(Cn1cc(CNC(=O)Cc3cn(C(=O)c4ccc(Cl)cc4)c4ccc(OC)cc34)nn1)=C\CC[C@@]1(C)O[C@@H]21 | 78.6%
29 | CCCCC(CC)OC(=O)C(Br)CC (stereo not drawn) | 111%
30 | O=C1/C(=C/c2ccccc2)Oc2ccc(O)c(I)c21 | 100%
31 | COC(=O)c1cc2cc(-c3ccc(OC)cc3)cnc2[nH]1 | 50.3%
32 | c1coc(CNc2ccnc(Nc3ccc(OCCN4CCCCC4)cc3)n2)c1 | 93.1%
33 | COc1ccc2[nH]c(C(=O)OCc3ccc4c(Cl)cc(Cl)c(O)c4n3)cc2c1 | 28.2%
34 | CCOC(=O)C1CCNC(=O)C1=O (stereo not drawn) | 112%
35 | O=C(O)C1CCCCN1c1nc(Cl)nc(Cl)n1 (stereo not drawn) | 101%
36 | C=C1CCC2C(C)(CO)C(O)CCC2(C)C1CC(NCc1ccccc1)C1=CCOC1=O (stereo not drawn) | 107%
37 | CCCCCCCCCCCC(=O)NCCC[N+](C)(C)CC(=O)[O-] | 97.3%
38 | CN(CCCCCl)P(=O)(OCc1ccc([N+](=O)[O-])o1)C(F)(F)C[C@H](NC(=O)CNC(=O)c1ccc(N=[N+]=[N-])cc1)C(=O)NCCc1ccc(O)cc1 (stereo partly drawn) | 118%
39 | NC(N)=Nc1nc2ccccc2o1 | 88.4%

System: NCI-H460 lung
Experiment: as above
Conditions: 10 µM unless noted

Row | Compound | growth
40 | CN(C[C@H]1Cc2c(cccc2N2CCN(c3ncccn3)CC2)CN1)[C@H]1CCCc2cccnc21 | 20.7%
41 | COc1ccc(-c2cnoc2-c2ccc(OC)cc2O)cc1 | 7.27% (active)
42 | COc1ccc(/C=N\NC(=O)CN2CCN(c3cc4c(cc3F)c(=O)c(C(=O)N/N=C/c3ccc(OC)c(OC)c3)cn4C3CC3)CC2)cc1OC | 3.65% (active)
43 | C1=Cc2ccccc2N(c2nnc(-c3ccccc3)o2)c2ccccc21 | 49.8%
44 | COc1ccc(-c2nc3sc(-c4cc(OC)c(OC)c(OC)c4)nn3c2/C=C2/C(=O)Nc3ccc(F)cc32)cc1 | -26.6% (active)
45 | O=C(Oc1ccccc1[N+](=O)[O-])C1CCCN1C(=O)OCc1ccccc1 (stereo not drawn) | 116%
46 | CC(C)(C)OC(=O)NC(CSCc1ccccc1)C(=O)ON1C(=O)CCC1=O (stereo not drawn) | 111%
47 | O=S(=O)(NCCCNc1nccc(-n2ccc3cccnc32)n1)c1ccc(Br)cc1 | 105%
48 | COc1ccc(/C=C2\Oc3cc(OCCCN4CCCC4)ccc3C2=O)cc1 | 68.5%
49 | Cc1csc(NC(c2ccc(Br)cc2)c2c(C)nc3ccccn23)n1 (stereo not drawn) | 98.4%
50 | Cn1c(=O)cc(NC(=O)CN2CCN(c3cc4c(cc3F)c(=O)c(C(=O)O)cn4C3CC3)CC2)[nH]c1=O | 105%
51 | CC(C)(C)n1cc(-c2ccnc(NCCNS(=O)(=O)c3ccc(F)cc3)c2)c(-c2cccc(O)c2)n1 | 29.8%
52 | CC(C)(C)n1cc(-c2ccnc(NCCNS(=O)(=O)c3ccc(Cl)cc3)c2)c(-c2cccc(O)c2)n1 | 28.2%
53 | O=C1Nc2ccc3c(c2/C1=C\c1cc2c(cc1Br)OCO2)OCO3 | -31.2% (active)
54 | Cc1ccc(N2CCN(C(C)C(N)=O)CC2)cc1 (stereo not drawn) | 121%
55 | COc1cc(NC(N)=NCCC(C)(C)Oc2ccc(C(F)(F)F)cc2)ncc1C#N | -79.3% (active)
56 | CCc1ccc(-c2ccc(=O)n(-c3ccc(S(N)(=O)=O)cc3)n2)cc1 | 12.6%
57 | CC[N+](CC)=c1cc2oc3cc(N(C)C)ccc3nc-2cc1C | 36.4%
58 | COc1cccc(-c2nc3sccn3c2-c2ccnc(NCCCNS(=O)(=O)c3ccc(F)cc3)c2)c1 | 34.8%
59 | N[C@H]1CN(C(=O)c2cc3cc(Br)c(F)c(F)c3[nH]2)C[C@@H]1O | 107%

Row | Compound | growth
60 | O=C(N/N=C/C=C\c1ccccc1)C(=O)N/N=C/C=C/c1ccccc1 | 117%
61 | O=C(O)COc1ccc(-c2cssc2=S)cc1 | 113%
62 | CCOC(=O)c1c(NS(=O)(=O)c2ccc(C)cc2)sc2c1CCC1(C2)OCCO1 | 100%
63 | Cc1nc2ncccc2nc1Nc1ccc(S(=O)(=O)Nc2ccccn2)cc1 | 106%
64 | Fc1ccc(Nc2ncnc3ccc(-c4cnc5[nH]ccc5c4)cc23)cc1Cl | -58.9% (active)
65 | COc1ccc(C2C(C#N)=C(N)Oc3c2ccc2ccccc32)cc1 (stereo not drawn) | 14.6%
66 | COc1ccc(C(=O)N2NC(=O)/C(=C/c3cn(-c4ccccc4)nc3-c3ccccc3)N=C2c2ccccc2)cc1 | 106%
67 | C=C1C(=O)O[C@H]2[C@H]1CC/C(Cn1cc(CNC(=O)Cc3cn(C(=O)c4ccc(Cl)cc4)c4ccc(OC)cc34)nn1)=C\CC[C@@]1(C)O[C@@H]21 | 88.5%
68 | CCCCC(CC)OC(=O)C(Br)CC (stereo not drawn) | 109%
69 | O=C1/C(=C/c2ccccc2)Oc2ccc(O)c(I)c21 | 103%
70 | COC(=O)c1cc2cc(-c3ccc(OC)cc3)cnc2[nH]1 | 6.52% (active)
71 | c1coc(CNc2ccnc(Nc3ccc(OCCN4CCCCC4)cc3)n2)c1 | 89.2%
72 | COc1ccc2[nH]c(C(=O)OCc3ccc4c(Cl)cc(Cl)c(O)c4n3)cc2c1 | -35.2% (active)
73 | CCOC(=O)C1CCNC(=O)C1=O (stereo not drawn) | 113%
74 | O=C(O)C1CCCCN1c1nc(Cl)nc(Cl)n1 (stereo not drawn) | 105%
75 | C=C1CCC2C(C)(CO)C(O)CCC2(C)C1CC(NCc1ccccc1)C1=CCOC1=O (stereo not drawn) | 102%
76 | CCCCCCCCCCCC(=O)NCCC[N+](C)(C)CC(=O)[O-] | 104%
77 | CN(CCCCCl)P(=O)(OCc1ccc([N+](=O)[O-])o1)C(F)(F)C[C@H](NC(=O)CNC(=O)c1ccc(N=[N+]=[N-])cc1)C(=O)NCCc1ccc(O)cc1 (stereo partly drawn) | 105%
78 | NC(N)=Nc1nc2ccccc2o1 | 99.8%
